Assay results as given in PubChem BioAssay (NCATS).
Records with an inconclusive call do not appear. A call without a number means that no potency is given here. Active and inactive are the calls of the source. Calls follow the shape of the dose curve; as a rule, active = well fitted curve in the direction sought with a large enough effect; inconclusive = small, poorly fitted or top-dose-only effect, or another doubt; inactive = no such curve, though single readings can be large; an effect the other way counts as inactive or inconclusive.

Experiments:
[1] = NS1 protein of Zika virus - qHTS assay to identify small molecule inhibitors in human HEK 293 cells (AID 1347053); conditions: HEK293 ZIKV MR766 infection, NS1 TR-FRET, 24 h; series mostly up to 46.1 µM; also: nearly all actives have a fitted effect of over 55% in size
Outline: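 Compound-treated (1 h pre-infection) HEK 293 cells infected with ZIKV MR766, MOI = 0.5; after 24 h at 37 C, NS1 read by TR-FRET; data normalized to uninfected and infected controls.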

[2] = qHTS of pediatric cancer cell lines to identify multiple opportunities for drug repurposing: Primary screen for TC32 cells (AID 1347089); conditions: TC32 Ewing sarcoma viability, CellTiter-Glo luminescence, 48 h; series mostly up to 45.8 µM; also: nearly all actives have a fitted effect of over 60% in size
Outline: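 Measured quantity: luminescence from CellTiter-Glo, reflecting metabolically active TC32 cells following 48 h of compound. Curves came straight from multi-point titrations, with 8 or 11 points in primary and 11 in confirmatory screening.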
Potency is read from the fitted curve at half-maximal effect.

Row | SMILES | Potency [1] | Potency [2]
1 | N#CC1(c2cccc(C(=O)Nc3cc(Oc4ccc5nc(NC(=O)C6CC6)sc5n4)ccc3F)c2Cl)CC1 | 2.35 µM (active) | inactive
2 | O=[N+]([O-])c1ccc(Nc2ccccc2-c2ccccc2)c2nonc12 | inactive | inactive
3 | Cc1ccc(NC(=O)Nc2cc(C(F)(F)F)ccc2F)cc1Nc1ccc2c(c1)NC(=O)C2=Cc1ccc[nH]1 | inactive | inactive
4 | O=C(NCCCCN1CCOCC1)c1cc2ccccc2o1 | inactive | inactive
5 | CCCCCOC(=O)Nc1nc(=O)n([C@@H]2O[C@H](C)[C@@H](O)C2O)cc1F (stereo partly specified) | inactive | inactive
6 | OC(c1cc(C(F)(F)F)nc2c(C(F)(F)F)cccc12)C1CCCCN1 (stereo unspecified) | 10.5 µM (active) | inactive
7 | O=C(CC12CC3CC(CC(C3)C1)C2)Nc1cccc2nc(NCCNCCO)ccc12 | inactive | inactive
8 | COc1ccc2nc3cc(Cl)ccc3c(Nc3cc(CN4CCCC4)c(O)c(CN4CCCC4)c3)c2n1 | inactive | inactive
9 | CCC(c1ccc(O)cc1)C(CC)c1ccc(O)cc1 (stereo unspecified) | inactive | inactive
10 | NC(=O)c1noc([C@H](CCCC2CCCCC2)CC(=O)NO)n1 | 13.2 µM (active) | inactive
11 | CCCCC(F)(F)[C@@]1(O)CC[C@H]2[C@H](CC(=O)[C@@H]2CCCCCCC(=O)O)O1 | inactive | inactive
12 | CN1CCN(c2ncc(-c3cc(Cl)cc(Cl)c3Cl)c(N)n2)CC1 | inactive | inactive
13 | CN(C)CCCNC(=O)c1ccc(-c2cc(O)c3ncccc3c2)cc1 | inactive | inactive
14 | CC[C@H](C)n1cc(C)c2c(C(=O)NCc3c(C)cc(C)[nH]c3=O)cc(-c3ccc(N4CCNCC4)nc3)cc21 | inactive | inactive
15 | CCOC(=O)[C@H](CCc1ccccc1)N[C@@H](C)C(=O)N1CCCC1C(=O)O (stereo partly specified) | inactive | inactive
16 | COc1nccc(-c2c(-c3ccc(F)cc3)ncn2C2CCC(O)CC2)n1 (stereo unspecified) | inactive | inactive
17 | CN1CCc2c(n(Cc3ccc(C(=O)NO)cc3)c3ccccc23)C1 | inactive | inactive
18 | CCN1C[C@H](C)n2c(c(O)c3c(=O)n(Cc4ccc(F)c(Cl)c4)nc(C(=O)NC)c32)C1=O | inactive | inactive
19 | CC(C)C[C@H](NC(=O)c1cc2ccccc2s1)C(=O)N1CCN(C(=O)[C@H](CO)NS(=O)(=O)c2ccc(Cl)cc2Cl)CC1 | – | inactive
20 | C[C@@H]1CC=CC=CC=CC=C[C@@H](O[C@@H]2O[C@H](C)[C@@H](O)[C@H](N)[C@H]2O)C[C@@H]2O[C@](O)(C[C@@H](O)C[C@@H]3O[C@@H]3C=CC(=O)O1)C[C@H](O)[C@@H]2C(=O)O | inactive | inactive
21 | COc1cc([C@@H]2c3cc4c(cc3[C@@H](O[C@@H]3O[C@@H]5CO[C@@H](C)O[C@@H]5[C@H](O)[C@@H]3O)[C@H]3COC(=O)[C@H]23)OCO4)cc(OC)c1O | 1.18 µM (active) | 1.04 µM (active)
22 | COc1cc(N2CCN(C)CC2)ccc1Nc1nc(N)c(C(=O)c2c(Cl)cccc2Cl)s1 | inactive | inactive
23 | O=C(C=Cc1ccc(O)cc1)c1ccc(O)cc1O | – | inactive
24 | N=C1SC(=Cc2ccc(-c3ccc4c(c3)C(=O)NC4=O)o2)C(=O)N1c1ccc(Br)cc1 | inactive | inactive
